Measurements published in publication PMC4336329 (PLoS ONE, 2015).
Out of some 310,000 compounds screened, about 14,000 (4.5%) showed an effect of 50% or more. The effect is printed as a negative number. This excerpt belongs to a sample that is enriched for strong results.
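Also: peak tail current of the secondary pulse compared with the same well before compound.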

These compounds were tested against human ether-à-go-go-related gene (hERG) potassium channel (human, UniProt Q12809) (assay: primary screen, population patch clamp on CHO cells stably expressing hERG; higher = less effect of the substance).
Sequence of human ether-à-go-go-related gene (hERG) potassium channel (Q12809 whole entry, looked up): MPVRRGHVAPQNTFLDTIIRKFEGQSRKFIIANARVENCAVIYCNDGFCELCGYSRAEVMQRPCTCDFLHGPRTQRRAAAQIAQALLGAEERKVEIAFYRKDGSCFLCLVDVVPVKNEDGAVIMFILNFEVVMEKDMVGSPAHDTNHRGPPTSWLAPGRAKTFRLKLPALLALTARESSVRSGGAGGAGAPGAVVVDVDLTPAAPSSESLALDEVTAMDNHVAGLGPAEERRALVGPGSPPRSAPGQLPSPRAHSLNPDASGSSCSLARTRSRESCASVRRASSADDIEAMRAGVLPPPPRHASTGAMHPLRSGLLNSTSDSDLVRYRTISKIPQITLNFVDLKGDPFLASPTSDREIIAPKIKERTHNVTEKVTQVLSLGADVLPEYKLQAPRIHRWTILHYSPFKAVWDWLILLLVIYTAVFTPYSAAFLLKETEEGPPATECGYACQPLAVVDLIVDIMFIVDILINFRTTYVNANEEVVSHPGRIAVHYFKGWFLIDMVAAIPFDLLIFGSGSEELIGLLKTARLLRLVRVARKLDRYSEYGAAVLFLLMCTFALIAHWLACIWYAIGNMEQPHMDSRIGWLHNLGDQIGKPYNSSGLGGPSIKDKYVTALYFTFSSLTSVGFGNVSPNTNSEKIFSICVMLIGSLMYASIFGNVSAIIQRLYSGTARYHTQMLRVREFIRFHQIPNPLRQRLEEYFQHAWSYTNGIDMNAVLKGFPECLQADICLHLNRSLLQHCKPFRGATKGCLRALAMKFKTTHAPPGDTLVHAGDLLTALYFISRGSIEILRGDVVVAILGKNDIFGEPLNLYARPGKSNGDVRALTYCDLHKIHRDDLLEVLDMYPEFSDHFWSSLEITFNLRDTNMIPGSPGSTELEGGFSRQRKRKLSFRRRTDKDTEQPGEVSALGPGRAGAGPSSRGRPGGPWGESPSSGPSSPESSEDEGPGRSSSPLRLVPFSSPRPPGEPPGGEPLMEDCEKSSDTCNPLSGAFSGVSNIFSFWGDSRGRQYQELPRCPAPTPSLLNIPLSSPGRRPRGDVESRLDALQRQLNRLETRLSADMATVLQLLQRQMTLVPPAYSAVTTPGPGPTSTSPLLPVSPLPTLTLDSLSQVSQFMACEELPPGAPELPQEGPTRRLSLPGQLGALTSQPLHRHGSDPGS
With Cc1ccccc1CSc1nnc(-c2cnccn2)n1C the “hERG current change (%, negative = inhibition) at 10uM” value was 7.84%.
O=C(NCc1cccs1)C1CCN(S(=O)(=O)c2ccc3c(c2)OCCO3)CC1 was tested, and the “hERG current change (%, negative = inhibition) at 10uM” value was 16.5%.
For COc1ccc(C2(CNC(=O)c3cccc([N+](=O)[O-])c3)CCOCC2)cc1, the “hERG current change (%, negative = inhibition) at 10uM” value was 0.0345%.
In the case of O=c1c2[nH]c3ccccc3c2ncn1CCN1CCNCC1, the “hERG current change (%, negative = inhibition) at 10uM” value is reported as 4.97%.
C/C(=N\N1CCN(Cc2ccccc2)CC1)c1ccco1 was tested, and the “hERG current change (%, negative = inhibition) at 10uM” value was -1.45%.
In the case of O=C(Nc1ccccc1Cl)c1cc(S(=O)(=O)N2CCOCC2)cs1, the “hERG current change (%, negative = inhibition) at 10uM” value is reported as -9.07%.
CC1=CC(C)(C)N(C(=O)CCl)c2ccccc21 was tested, and the “hERG current change (%, negative = inhibition) at 10uM” value was -39.7%.
For COc1cc(/C=C/C(=O)OCC(=O)Nc2cc(C(F)(F)F)ccc2N2CCOCC2)ccc1O, the “hERG current change (%, negative = inhibition) at 10uM” value was -0.592%.
For O=[N+]([O-])c1ccc(-c2nc3ccc([N+](=O)[O-])cc3[nH]2)cc1, the “hERG current change (%, negative = inhibition) at 10uM” value was -27.9%.
CC1CC(c2ccccc2)n2nc(N3C(=O)c4ccccc4C3=O)nc2N1 (stereo not shown) was tested, and the “hERG current change (%, negative = inhibition) at 10uM” value was 12.4%.
For Cc1cccc(C)c1NC(=O)C(=O)NCCOc1ccc(Cl)cc1, the “hERG current change (%, negative = inhibition) at 10uM” value was -26%.
In the case of O=C(NCCN1CCOCC1)C(=O)NCc1ccc2c(c1)OCO2, the “hERG current change (%, negative = inhibition) at 10uM” value is reported as 22.8%.
With CCOc1ccccc1CNn1cnnc1 the “hERG current change (%, negative = inhibition) at 10uM” value was 2.62%.
In the case of CN(C)S(=O)(=O)N1CCN(C(=O)N2CCCCCC2)CC1, the “hERG current change (%, negative = inhibition) at 10uM” value is reported as -12.2%.
For CCOc1ccc(N=C(/C(C(=O)C(=O)N2CCOCC2)=C(\O)c2ccccc2)c2ccccc2)cc1, the “hERG current change (%, negative = inhibition) at 10uM” value was 27.7%.
For CCOC(=O)C1CCCN(S(=O)(=O)c2ccc3c4c(cccc24)C(=O)N3CC)C1 (stereo not shown), the “hERG current change (%, negative = inhibition) at 10uM” value was -63.5%.
In the case of CCOC(=O)C1=C(C)Nc2ncnn2C1/C=C/c1ccccc1 (stereo not shown), the “hERG current change (%, negative = inhibition) at 10uM” value is reported as -2.68%.
With CCN(CCCNC(=O)c1c(C)cc(=O)oc1C)c1cccc(C)c1 the “hERG current change (%, negative = inhibition) at 10uM” value was -65.3%.
In the case of Cl.OC(COc1ccccc1F)CN1CCC(Cc2ccccc2)CC1 (stereo not shown), the “hERG current change (%, negative = inhibition) at 10uM” value is reported as -76.2%.
With CN(c1ccccc1)S(=O)(=O)c1cccc(C(=O)NCc2ccccc2)c1 the “hERG current change (%, negative = inhibition) at 10uM” value was -18.3%.
For CC1CCN(Cc2c(C(=O)N3CCc4ccccc4C3)nc3ccc(Cl)cn23)CC1, the “hERG current change (%, negative = inhibition) at 10uM” value was -31.7%.
Cc1noc(C)c1COc1ccc(C(=O)OCC(N)=O)cc1 was tested, and the “hERG current change (%, negative = inhibition) at 10uM” value was 18%.
For Cl.OCCN(CCO)CC(O)COc1ccc2c(c1)OCO2 (stereo not shown), the “hERG current change (%, negative = inhibition) at 10uM” value was 2.18%.
In the case of COc1ccc(N2CCN(C(=O)C3(S(=O)(=O)c4ccc(C)cc4)CC3)CC2)cc1, the “hERG current change (%, negative = inhibition) at 10uM” value is reported as -53.7%.
With Cc1ccccc1OCCCC(=O)Nc1ccc2c(c1)OCO2 the “hERG current change (%, negative = inhibition) at 10uM” value was 5.46%.
In the case of COc1ccc(C(=O)NCCCc2nc3ccccc3n2Cc2ccccc2C)cc1OC, the “hERG current change (%, negative = inhibition) at 10uM” value is reported as -55.4%.
For COc1cc(CNn2nnnc2N)ccc1OCc1c(Cl)cccc1Cl, the “hERG current change (%, negative = inhibition) at 10uM” value was -1.22%.
In the case of CCCCCN(C(=O)CCC(=O)OCC(=O)c1cccc(OC)c1)c1c(N)n(CCCC)c(=O)[nH]c1=O, the “hERG current change (%, negative = inhibition) at 10uM” value is reported as -64.6%.
In the case of Cc1cc(C)n2nc(SCC(=O)NC3CCCCC3)nc2n1, the “hERG current change (%, negative = inhibition) at 10uM” value is reported as 1.68%.
For Cc1cc(Cl)ccc1C(=O)C1CCCN(C(=O)c2cnn(C(C)C)c2)C1 (stereo not shown), the “hERG current change (%, negative = inhibition) at 10uM” value was -17.7%.
For Cc1occc1-c1nnc(SCC(=O)NCC2CCCO2)n1C (stereo not shown), the “hERG current change (%, negative = inhibition) at 10uM” value was -2%.
COc1ccc(CCC(C)NCc2ccc(C(F)(F)F)cc2)cc1 (stereo not shown) was tested, and the “hERG current change (%, negative = inhibition) at 10uM” value was -66.3%.
For CCOc1ccc(C(=O)Nc2c(C(N)=O)oc3ccccc23)cc1, the “hERG current change (%, negative = inhibition) at 10uM” value was 11.9%.
Cl.OC(COc1ccc(Br)cc1)CN1CCOCC1 (stereo not shown) was tested, and the “hERG current change (%, negative = inhibition) at 10uM” value was -0.178%.
For Cc1n[nH]c(C)c1CCNC(=O)C1CCC(=O)N(CCc2cccc(F)c2)C1 (stereo not shown), the “hERG current change (%, negative = inhibition) at 10uM” value was 9.63%.
For Cc1ccc(-c2noc(C3CCCN(C(=O)c4ccccc4Br)C3)n2)o1 (stereo not shown), the “hERG current change (%, negative = inhibition) at 10uM” value was -42.6%.
For CCOc1cc(/C=N\NC(=O)CC(=O)NCCc2ccccc2)ccc1O, the “hERG current change (%, negative = inhibition) at 10uM” value was 1.94%.
Cc1ccc(N2CC(O)(c3cccs3)[N+]3=C2CCCC3)cc1.[Br-] (stereo not shown) was tested, and the “hERG current change (%, negative = inhibition) at 10uM” value was -32.3%.
In the case of O=C(CSC1=NS(=O)(=O)c2ccccc2N1)c1ccccc1, the “hERG current change (%, negative = inhibition) at 10uM” value is reported as -8.85%.
In the case of CCOC(=O)CN1C(=O)C(C)(C)Oc2ccc(C(=O)Nc3ccccc3OC)cc21, the “hERG current change (%, negative = inhibition) at 10uM” value is reported as -6.76%.
For O=C(NCCCn1ccnc1)c1ccc(-c2ccccc2)cc1, the “hERG current change (%, negative = inhibition) at 10uM” value was -21.6%.
In the case of Cc1ccc(-c2nnc3c4ccccc4c(C)nn23)cc1S(=O)(=O)N1CCN(CCO)CC1, the “hERG current change (%, negative = inhibition) at 10uM” value is reported as -32.9%.
O=C1C(Cc2cccc([N+](=O)[O-])c2)S/C(=N/N=C/c2ccco2)N1c1ccccc1 (stereo not shown) was tested, and the “hERG current change (%, negative = inhibition) at 10uM” value was 2.64%.
